Test results published in PubChem BioAssay.
Unmarked numbers belong to inactive results. Activity calls are given as the source filed them.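 Rule for the calls, unless noted: active = mean inhibition above 46.5%, the solvent-only control mean plus 3 SD; inactive = the rest.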

Tests used:
[1] = test system: transactivating tegument protein VP16 (Human herpesvirus 1); test: compounds suppressing VP16-driven luciferase signal – cell-based, luminescence, single concentration, counter-screen for SRC2 inhibitor project (AID 652007; in the data active = inhibition above about 36%); conditions: cell-based VP16 transactivation luciferase reporter, at 8.9 µM, stronger effect = higher value
[2] = target: Nuclear receptor coactivator 2 (Homo sapiens) (UniProt Q15596); test: inhibition of GAL4-SRC2 driven luciferase expression – cell-based, luminescence, HEK293, triplicate, confirmation (AID 652008); conditions: HEK293 GAL4-SRC2 luciferase reporter, at 8.9 µM, stronger effect = higher value;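 note: 0% = DMSO-treated cells and 100% = Gossypol at 36 µM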
Nuclear receptor coactivator 2 (Homo sapiens), sequence (Q15596 whole entry, looked up, the tested form may be a part): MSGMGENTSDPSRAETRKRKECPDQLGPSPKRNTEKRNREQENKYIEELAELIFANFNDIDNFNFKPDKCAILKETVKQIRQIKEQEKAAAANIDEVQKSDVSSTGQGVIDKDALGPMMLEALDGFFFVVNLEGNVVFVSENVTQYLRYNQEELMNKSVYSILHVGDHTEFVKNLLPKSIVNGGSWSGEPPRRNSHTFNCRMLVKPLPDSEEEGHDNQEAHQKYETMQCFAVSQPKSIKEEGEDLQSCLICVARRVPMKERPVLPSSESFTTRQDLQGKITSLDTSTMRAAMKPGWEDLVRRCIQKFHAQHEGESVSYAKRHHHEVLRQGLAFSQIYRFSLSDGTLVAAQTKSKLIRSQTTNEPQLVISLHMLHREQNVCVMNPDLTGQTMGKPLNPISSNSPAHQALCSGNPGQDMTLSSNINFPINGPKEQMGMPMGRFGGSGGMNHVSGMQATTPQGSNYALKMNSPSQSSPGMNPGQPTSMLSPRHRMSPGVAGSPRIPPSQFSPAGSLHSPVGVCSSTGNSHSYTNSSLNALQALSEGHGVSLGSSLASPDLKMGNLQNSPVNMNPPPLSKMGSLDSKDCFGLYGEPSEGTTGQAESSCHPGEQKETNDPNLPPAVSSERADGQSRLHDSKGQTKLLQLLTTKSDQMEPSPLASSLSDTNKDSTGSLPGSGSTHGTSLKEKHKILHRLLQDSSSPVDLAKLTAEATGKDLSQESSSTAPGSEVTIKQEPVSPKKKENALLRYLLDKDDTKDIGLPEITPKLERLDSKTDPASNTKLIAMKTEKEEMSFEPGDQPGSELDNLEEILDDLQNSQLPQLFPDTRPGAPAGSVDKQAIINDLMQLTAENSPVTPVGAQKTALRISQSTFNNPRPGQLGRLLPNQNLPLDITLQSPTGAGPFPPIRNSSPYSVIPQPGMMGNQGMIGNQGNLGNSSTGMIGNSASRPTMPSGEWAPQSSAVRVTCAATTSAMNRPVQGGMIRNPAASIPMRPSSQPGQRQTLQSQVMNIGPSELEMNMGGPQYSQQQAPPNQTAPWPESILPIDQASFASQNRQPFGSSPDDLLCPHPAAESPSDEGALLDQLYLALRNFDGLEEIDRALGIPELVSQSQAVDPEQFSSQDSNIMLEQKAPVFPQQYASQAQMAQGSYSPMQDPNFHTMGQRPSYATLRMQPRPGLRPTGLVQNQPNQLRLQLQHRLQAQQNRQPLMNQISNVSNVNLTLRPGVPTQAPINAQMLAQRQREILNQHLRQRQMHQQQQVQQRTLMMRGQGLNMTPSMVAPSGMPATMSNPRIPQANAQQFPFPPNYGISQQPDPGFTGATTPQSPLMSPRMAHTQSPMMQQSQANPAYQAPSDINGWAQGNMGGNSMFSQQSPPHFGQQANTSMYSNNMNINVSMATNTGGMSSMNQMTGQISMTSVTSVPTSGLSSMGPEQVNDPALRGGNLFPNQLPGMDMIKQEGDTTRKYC

Compound	inhibition [1]	inhibition [2]
COc1ccc(CCNc2nnc(Sc3nnnn3-c3ccccc3)s2)cc1OC	5.42%	20.1%
COc1ccc(-c2csc3ncnc(NCCO)c23)cc1	3.39%	47.1% (active)
O=C(c1cc2sccc2n1Cc1ccc(F)cc1)N1CCN(c2nc3ccccc3s2)CC1	6.21%	36.9%
Cc1onc(C(=O)N2CCC(Cc3ccccc3)CC2)c1[N+](=O)[O-]	-1.3%	5.37%
CCc1cc2c(Sc3nc4ccccc4s3)ncnc2s1	36.6% (active)	42.6%
O=S(=O)(c1ccc(NC(=S)NCc2ccncc2)cc1)N1CCCCC1	15.6%	0.63%
Cc1ccc(C2(CCNCc3ccco3)CCOC(C(C)C)C2)cc1 (centres undefined)	-11.6%	-20.8%
O=C(Cc1ccc(Cl)cc1)NCCc1cnc[nH]1	-16.2%	-12.5%
O=C(Nc1cccc(-c2cccc(Cl)c2)c1)C1CCN(Cc2ccccn2)CC1	-2.92%	17.7%
Nc1ccc(C(=O)n2c3ccccc3c3ccccc32)cc1	20.2%	17.5%
O=C(CCCN1C(=O)/C(=C/c2ccccc2)SC1=S)NCCCn1ccnc1	35.9% (active)	26.1%
COc1ccc(C(=O)c2ccc(CC(=O)O)s2)cc1	29.4%	43.1%
Cn1c(=O)c(=O)n(C)c2cc(S(=O)(=O)Nc3ccc4c(c3)OCCO4)ccc21	-4.82%	47.5% (active)
CCOC(=O)C1CCCCN1C(=O)CCc1c(C)nc2cc(-c3ccccc3)nn2c1C (centres undefined)	-0.8%	70.2% (active)
COCCN(C(=O)CC1C(=O)NCCN1Cc1ccc(-c2ccccc2)cc1)C(C)C (centres undefined)	-1.75%	-6.54%
O=C(CCl)N(Cc1cc(=O)[nH]c2ccccc12)c1ccccc1	38.6% (active)	50.5% (active)
CN(Cc1ccc(Cl)cc1)C(=O)CCl	29.1%	25.3%
Cc1ccc(NC(=O)C2CCN(S(=O)(=O)c3cc([N+](=O)[O-])ccc3Cl)CC2)nc1	10.7%	24.3%
CCS(=O)(=O)c1ncc(Cl)c(C(=O)Nc2ccc(S(=O)(=O)N3CCC(C)CC3)cc2)n1	89.9% (active)	86.7% (active)
CCC(C)Nc1nc(C)nc2c1oc1ccccc12 (centres undefined)	2.3%	3.55%
COc1cccc2c1C(CO)N1C(C#N)C3CC(C(=O)O)C(C1C2)N3C (centres undefined)	40.5% (active)	66.1% (active)
COc1ccc2ccc(O)c(CN3CCN(S(=O)(=O)c4cccc(C(F)(F)F)c4)CC3)c2c1	6.66%	-14%
O=C(N=C1SC2CS(=O)(=O)CC2N1Cc1ccccc1)C1CCCO1 (centres undefined)	-0.59%	-2.87%
CC1CC(C)(C)Nc2ccc(OC(=O)c3ccco3)cc21 (centres undefined)	-46.6%	46.8% (active)

Compound	inhibition [1]	inhibition [2]
CC(C)(C)c1nnc2sc(SCC(=O)c3cccs3)nn2c1=O	15.5%	30%
OC[C@@H]1CN(Cc2ccc(-c3ccccc3)cc2)C[C@H](n2cnc3c(NCc4ccc(F)cc4)ncnc32)O1	20.8%	22.9%
COc1cccc(/C=C2\SC(=S)N(CCCC(=O)N3CCCCC3CCO)C2=O)c1 (centres undefined)	51.2% (active)	52.2% (active)
COc1ccc(-c2nc3ccccn3c2NC2CCCCC2)cc1SC1CCCCC1	17.4%	-1.51%
O=C1N(Cc2cccc(Cl)c2)C[C@@H]2C[C@@H](c3cccc4cccnc34)N3CCC[C@@]123	-2.19%	-23.5%
CCN(CC)S(=O)(=O)c1ccc(NC(=O)Nc2cccc(C(F)(F)F)c2)cc1	-13.1%	14%
CCc1ccc(C(=O)Nc2nc3ccccc3[nH]2)cc1	-1%	45.8%
CCn1c(SCC(=O)c2ccc(-c3ccccc3)cc2)nnc1-c1ccc(C(C)(C)C)cc1	22.6%	31.3%
O=C(N/N=C/c1coc2ccc(Cl)cc2c1=O)c1ccncc1	-13.1%	31.4%
Cc1nnc(SCC2=C(C(=O)O)N3C(=O)C(NC(=O)Cn4nc(C)c(Cl)c4C)C3SC2)s1 (centres undefined)	-2.47%	-7.12%
CC(=O)c1cccc(NC(=O)Nc2ccc(C(=O)N3CCOCC3)cc2)c1	-8.69%	17.1%
CC(C)(C)c1ccc(OC(=O)Nc2ccc(O)c(C(=O)O)c2)cc1	7.15%	30.5%
Cc1ccc(N(C(=O)c2ccc3c(c2)OCO3)C2C=CS(=O)(=O)C2)cc1C (centres undefined)	0.8%	-17.6%
COc1ccc(N2CCN(C(=O)CCCCCn3c(=S)[nH]c4ccc(N5CCOCC5)cc4c3=O)CC2)cc1	-3.27%	-4.46%
O=C(CCl)Nc1ccc(-c2ccccc2)cc1	32.4%	65.6% (active)
Oc1ccc(N=Nc2ccc3c(c2)OCCO3)c(O)c1	-71.4%	35.1%
C=C(C(=O)c1ccccc1)C(C)CC(=O)c1ccccc1 (centres undefined)	11.5%	26.8%
CC(=NCc1ccco1)c1c(C)[nH]n(-c2nc3ccccc3s2)c1=O	-24%	14.3%
COc1cc(OC)cc(-c2cc3nc(C)c(CCC(=O)NCc4ccccc4)c(C)n3n2)c1	66.8% (active)	72.1% (active)
CCn1nc(NS(=O)(=O)c2ccc([N+](=O)[O-])cc2)c2cc3ccc(C)cc3nc21	10.1%	-26.1%
CSCC[C@H](NC(=O)c1cc([N+](=O)[O-])ccc1Cl)c1nc2ccccc2[nH]1	-0.37%	19%
Nn1c(SCC(=O)Nc2cc(C(F)(F)F)ccc2Cl)nncc1=O	3.78%	-1.26%
O=S(=O)(Cc1ccccc1Cl)NCCc1ccc(F)cc1	-11.3%	-1.95%
COc1ccc(C2C(O)C(c3c[nH]c4ccccc34)=NN2C(=O)CCl)cc1 (centres undefined)	72.7% (active)	79.9% (active)

Compound	inhibition [1]	inhibition [2]
O=C(O)CCSc1ncnc2sc(-c3ccccc3)cc12	67.7% (active)	88.4% (active)
CC(C)c1nc(N2CCOCC2)c(C#N)c2c1CCC2	-15.7%	4.3%
CC(=O)Nc1ccc(Nc2cc(C)nc3c(-c4ccccc4)cnn23)cc1	-21.3%	35.7%
Cc1cnc(NC(=O)COc2ccccc2Cl)s1	-10.5%	18.8%
CCOC(=O)c1c(C)[nH]c(C(=O)Nc2ccc(NC(C)=O)cc2)c1C	6.79%	8.17%
CC(=O)c1cccc(NC(=O)c2ccccc2N(C)S(=O)(=O)c2ccc(C)cc2)c1	-5.87%	0.15%
CC1(C)CC(=O)C/C(=N/Nc2nc3ccccc3s2)C1	-61.5%	-13.5%
Cc1ccccc1N(Cc1cc(=O)[nH]c2ccccc12)C(=O)CCl	44.6% (active)	76.7% (active)
COc1ccc(-c2cn3cccnc3n2)cc1NC(=O)C(C)Oc1ccccc1 (centres undefined)	-18.1%	-20.2%
Nn1c(SCC(=O)Nc2cccc3ccccc23)nnc1-c1cc(-c2ccc(Cl)cc2)n[nH]1	51% (active)	15.4%
CCOC(=O)c1c(C)nn(-c2ccc(NC(=O)c3c(C)noc3C)cc2)c1C	11.6%	52.8% (active)
O=C(Nc1ccc2nc3n(c(=O)c2c1)CCCCC3)c1cc([N+](=O)[O-])ccc1F	32.1%	30.4%
O=c1c2ccccc2sn1-c1ccccc1	-5.09%	-17.8%
CC(C)(C)c1ccc(-c2n[nH]c(=S)n2C2CCCC2)cc1	1.72%	3.48%
CCCC1=Nc2cc(C(=O)NCCCOCC)ccc2Sc2ccccc21	-2.83%	15.5%
CN1/C(=C/C=C/c2n(C)c3cc([N+](=O)[O-])c([N+](=O)[O-])cc3[n+]2C)C(C)(C)c2ccccc21	3.99%	-3.59%
CCS(=O)(=O)c1ncc(Cl)c(C(=O)Nc2ccc(C)cc2)n1	1.43%	0.68%
Cc1ccc(-n2nc3ccc(N)cc3n2)c(C)c1	-39.4%	21.3%
CCOc1cc(/C=C/C(=O)c2ccc3c(c2)OCCO3)ccc1OCC(=O)N(C)C	2.55%	16.2%
COc1ccc(-c2nnc(SCC(=O)Oc3ccc(C)cc3)o2)cc1	-10%	-4.18%
Cc1ccc(S(=O)(=O)C[C@@H]2OC[C@H](C)N2S(=O)(=O)c2ccc(C)cc2)cc1	1.93%	-6.07%
Cc1nc2ccccc2c2c1CC(C(C)(Cl)Br)O2 (centres undefined)	5.15%	29.1%
O=C(O)/C=C/C(=O)N(CC1CCCO1)C1CC(=O)N(c2c(Cl)cccc2Cl)C1=O (centres undefined)	-22.7%	-29.3%
CC(=O)Nc1ccc(NC(=O)c2ccc(-c3ccnn3C)c3ccoc23)cc1	-6.57%	26.4%
